A selection: hits, their analogues and other compounds. The true share with any hit is near 6.4%.
RORg inh: qHTS for inhibitors of ROR gamma transcriptional activity; Nuclear receptor ROR-gamma (Mus musculus), P51450; 310,000 compounds, 5.4% hits; AID 2551, 2010; Drosophila S2 Gal4-RORgamma UAS-luciferase reporter, 20 h; Potency, µM (top dose mostly 53.6 µM), inactives show at the top dose activity change, negative = inhibition, hits mostly inhibitors; also: nearly all actives have a fitted effect of over 60% in size
Target sequence (P51450 whole entry, looked up, the tested form may be a part): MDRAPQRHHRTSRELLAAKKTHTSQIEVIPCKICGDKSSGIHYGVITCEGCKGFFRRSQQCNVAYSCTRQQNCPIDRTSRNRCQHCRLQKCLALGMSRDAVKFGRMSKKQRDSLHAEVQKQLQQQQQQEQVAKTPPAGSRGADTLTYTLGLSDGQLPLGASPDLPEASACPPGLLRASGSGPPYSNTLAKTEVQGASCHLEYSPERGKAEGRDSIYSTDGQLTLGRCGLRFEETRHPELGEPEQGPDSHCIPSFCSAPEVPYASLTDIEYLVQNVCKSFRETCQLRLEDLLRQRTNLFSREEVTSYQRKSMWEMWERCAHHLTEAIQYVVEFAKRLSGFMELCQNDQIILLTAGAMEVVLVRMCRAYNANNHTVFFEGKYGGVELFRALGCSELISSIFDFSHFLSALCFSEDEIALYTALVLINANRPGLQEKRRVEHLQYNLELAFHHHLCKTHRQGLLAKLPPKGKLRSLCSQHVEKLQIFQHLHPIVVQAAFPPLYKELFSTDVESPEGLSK
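A Gal4/UAS one-hybrid system in insect cells: metallothionein-promoter Gal4–ROR gamma fusion plus Photinus luciferase reporter. Copper sulfate 700 uM final, 20 hr ambient incubation, luminescent detection after 10 min with reagent.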
KinaseGlo FLuc: Counterscreen for Luciferase (Kinase-Glo TM) Inhibition; Luciferin 4-monooxygenase (Photuris pensylvanica), Q27757; Kinase-Glo luciferase, ATP luminescence, 8 min; Potency, µM (doses to about 38.3 µM), without a hit: at the highest dose activity change, negative = inhibition, most hits filed as inhibitors; 200,000 compounds, 0.28% hits; also: nearly all actives have a fitted effect of over 60% in size
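Recombinant Kinase-Glo luciferase, 10 uM ATP (linear range), luciferin; imidazole pH 7.2 / KCl / MgCl2 / Tween / BSA buffer; 8 min RT; luminescence.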
Gal4-VP16 FLuc: VP16 counterscreen qHTS for inhibitors of ROR gamma transcriptional activity; Drosophila S2 Gal4-VP16 UAS-luciferase, luminescence, 20 h; Potency, µM (top dose mostly 53.6 µM), for inactives: top-dose activity, negative = inhibition, most hits filed as inhibitors; 310,000 compounds, 3.5% hits; AID 2546, 2010;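 also: Gal4-VP16 expression switched on by copper sulfate through the metallothionein promoter; nearly all actives have a fitted effect of over 50% in size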
Starred values were filed as active, the others as inactive; ? = inconclusive; . = not tested or not shown; [ ] = remark or other dose. Calls follow the shape of the dose curve; as a rule, active = well fitted curve in the direction sought with a large enough effect; inconclusive = small, poorly fitted or top-dose-only effect, or another doubt; inactive = no such curve, though single readings can be large; an effect the other way counts as inactive or inconclusive. % is scaled to controls: 0 for no effect and ±100 for the full control effect; potency is read from the fitted curve at half-maximal effect.

SMILES	RORg inh	KinaseGlo FLuc	Gal4-VP16 FLuc
CCOc1cc(/C=N/NC(=O)Cc2ccc(C(F)(F)F)cc2[N+](=O)[O-])ccc1O	-6%[10 µM]	2%	-2%
CC1CCN(C(=S)NC(=O)c2cccc([N+](=O)[O-])c2)CC1	0.71µM*	.	0.63µM*
COC(=O)C1=C(C(=O)OC)[C@@H]2N(C)c3ccccc3[C@@]23C[C@@H](CO)N(C(=O)c2cc(C)oc2C)C3=N1	.	-6%[7.66 µM]	.
COCCSc1nnc(NC(=O)COC)s1	-32%	-2%	14%
Cc1ccc(C(=O)OCC(=O)c2c[nH]c3ccccc23)cc1	2%	-1%	13%
CCN(CC)C(=O)Cn1cnc2sc(C(=O)N3CCN(c4ccc(OC)cc4)CC3)c(C)c2c1=O	14%	0%	0%
CCCCN(C)CCn1c(=S)[nH]c2cc(OCC)c(OCC)cc2c1=O	11µM*	-4%	?
O=C(N/N=C/c1ccc(N2CCOCC2)o1)c1cccc(C(F)(F)F)c1	6.3µM*	-2%	4µM*
O=C1Cc2cc(CCN3CCN(c4nsc5ccccc45)CC3)c(Cl)cc2N1	?	.	5%
Cc1ccc(OCCNS(=O)(=O)c2ccc(N3CCCC3=O)cc2)cc1C	-44%	-1%	13µM*
Cc1ccsc1C=C1C(=O)c2ccccc2C1=O	-29%	?	-4%
CC(C)CCNC(=O)C(=O)NC1CCCC1	-16%	14%	1%
CCN(CC)S(=O)(=O)c1ccc(NC2CCCc3ccccc32)nc1 (configuration not stated)	?	1%	1%
O=C(CCN1C(=O)c2cccc3cccc(c23)C1=O)Nc1ccon1	5%	-3%	1%
COc1ccc(NC(=O)CSc2nc(O)cc(=O)n2-c2ccc(OC)cc2)cc1	-10%	.	3%
Cc1ccc(F)cc1CNC(=O)c1cc(COc2ccc3ncccc3c2)on1	?	3%	11µM*
Cc1ccc(NC(=O)c2ccc(NCCCN3CCOCC3)c([N+](=O)[O-])c2)cc1Cl	18%	-1%	-21%
COc1ccccc1CNC(=O)CCC1N=C2c3ccccc3N=C(SCC(=O)NCC3CCCO3)N2C1=O (configuration not stated)	-18%	.	0%
CSc1nsc(NC(=O)Cc2ccccc2)n1	?	-5%	7.1µM*
O=C(NC(=S)Nc1ccc(Cl)cn1)C12CC3CC(CC(C3)C1)C2	6.3µM*	1%	4µM*
O=C(O)/C=C\C(=O)Nc1ccc2c(c1)C(=O)c1cc(F)ccc1-2	.	-3%[7.66 µM]	.
O=C(NNC(=O)c1ccccc1Cl)c1ccccc1Cl	-21%	.	-1%
COc1ccc(OC)c(NC(=O)NC2CCCc3ccccc32)c1 (configuration not stated)	-2%	.	-13%
COC(=O)c1ccc(/C=N/NC(=S)NCCN2CCOCC2)cc1	?	-2%	?
C/C(=N\N1CCN(c2ccccc2)CC1)c1ccncc1	1%	-1%	-1%
SMILES	RORg inh	KinaseGlo FLuc	Gal4-VP16 FLuc
CC(C)C(=O)N1CCN(c2ccc(NC(=S)NC(=O)c3cc4ccccc4o3)cc2)CC1	5µM*	.	?
CC1(C)Cc2nc3[nH]c(=S)[nH]c(=O)c3cc2CO1	-3%	.	3%
CCc1nc(CN2CCCC(C(=O)c3ccc4c5c(cccc35)CC4)C2)c(C)[nH]1 (configuration not stated)	-29%	-3%	-13%
Cc1ccc2nc(C)c3c(c2c1)OC(C(C)(Cl)Br)C3 (configuration not stated)	8%	.	-24%
Cc1ccc(Cn2ncc3c(NCCN(C)C)ncnc32)cc1	0%	.	4%
CN(C)c1ccc(/C=N/NC(N)=S)cc1[N+](=O)[O-]	18µM*	-7%	?
CCCN1CCN(C(=O)c2cc(COc3ccc(F)cc3F)on2)CC1	21%	.	11%
C/C(=N\NC(=O)c1cc(C)[nH]n1)c1cccs1	13µM*	-23%	10µM*
CCOc1ccc(C(=O)OCC(=O)NCCCc2ccccc2)cc1	-19%	.	-9%
C=CCSc1n[nH]c2nc3c(c(=O)n12)C1(CCCC1)Cc1ccccc1-3	5.6µM*	-4%	11µM*
Cc1cc(NCc2ccccn2)nc2ccccc12	?	-2%	17%
O=C(NC1CCCCC1)c1ccc(CNc2nc(=S)[nH]c3ccccc23)cc1	13µM*	0%	2%
C/C(=N\NC(=S)Nc1cc(S(=O)(=O)N2CCOCC2)ccc1Cl)c1ccccc1F	1.1µM*	4%	6.3µM*
N=C1SCC(=O)N1c1ncc(Cc2cccc(Cl)c2)s1	0.35µM*	-1%	0.89µM*
COC(=O)CCC(=O)N1CCCC(N2CCN(c3cccc(C(F)(F)F)c3)CC2)C1 (configuration not stated)	-11%	.	8%
CCOC(=O)c1cc(C#N)c(=S)[nH]c1C	13µM*	3%	-14%
COc1cccc(CC(=O)Nc2nc3ccccc3[nH]2)c1	?	0%	-28%[10 µM]
CCOc1ccc(S(=O)(=O)N2CCC(C(=O)NCc3cccnc3)CC2)cc1C	-9%	.	-5%
O=C(COC(=O)C12CC3CC(CC(Br)(C3)C1)C2)Nc1cccnc1Cl	-24%	-2%	8%
CCCCN(CCO)CCCC	-3%	.	-4%
Nc1ccccc1SC1CC(=O)N(c2ccc3c(c2)OCO3)C1=O (configuration not stated)	-1%	.	-4%
c1ccc2oc(-c3csc(NCC4CCCO4)n3)cc2c1 (configuration not stated)	7.9µM*	5%	?
CN(C)c1ccc(C(CNC(=O)Cc2cccc3ccccc23)N(C)C)cc1 (configuration not stated)	-10%	.	-2%
C/C(=N\Nc1nc(C)cc(-c2ccccc2)n1)c1ccc(C)o1	5µM*	-3%	10µM*
Cc1ccc(NC(=O)CSc2n[nH]c(=O)n2C2CC2)cc1S(=O)(=O)N1CCOCC1	41%	1%	-1%
COc1ccc(Cl)cc1NC(=O)C1CCN(S(C)(=O)=O)CC1	0%[1.91 µM]	.	-2%
Cn1c(-c2ccco2)n[nH]c1=S	?	0%	-3%
CCCCNc1nc(C)nc2c1nc(C)n2CCC	?	-2%	-6%
S=C(Nc1ccccc1Cl)N1CCN(Cc2ccccc2)CC1	?	-2%	6%
